Values joined by “and” are separate entries in the source; they are usually repeats but may differ in a detail not shown here. Equal entries are not always repeated. Among all 5,500 compounds or so, about 2,000 (36%) were called active. Not shown: some 18% with an inconclusive outcome. No stated cut-off is given here; in the data, active means normalized growth mostly below about 0.91 (no sharp cut-off); inconclusive means no clear call, values can overlap the other calls; inactive means mostly above about 0.92. This is one part of the list.
Assay: chemical genetic growth profiling, strain panel (AID 1159580);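 further: tested at 20 µM; growth read once vehicle control cultures reached saturation at 30 °C; 1 = growth at the plate median or of vehicle wells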
Details: S. cerevisiae deletion strains, growth OD

Measured: normalized growth

C[C@]12CCC3c4ccc(O)cc4CCC3C1CC[C@@H]2OC(=O)CCC1CCCC1 (some centres undefined)
inactive: locus YAL021C, strain ccr4, stronger effect = lower value 1.03 | locus YAL026C, strain drs2, stronger effect = lower value 0.997 | locus YAL030W, strain snc1, stronger effect = lower value 1.01 | locus YBL061C, strain skt5, stronger effect = lower value 1 | locus YBR009C, strain hhf1, stronger effect = lower value 1 | locus YBR021W, strain FUR4, stronger effect = lower value 1.02 | locus YBR023C, strain chs3, stronger effect = lower value 1.03 | locus YBR171W, strain sec66, stronger effect = lower value 1.02 | locus YBR229C, strain ROT2, stronger effect = lower value 0.961 | locus YBR231C, strain swc5, stronger effect = lower value 0.98 | locus YBR279W, strain paf1, stronger effect = lower value 1 | locus YCL011C, strain gbp2, stronger effect = lower value 1.02 | locus YCL016C, strain dcc1, stronger effect = lower value 1.03 | locus YCL029C, strain bik1, stronger effect = lower value 1 | locus YCL061C, strain MRC1, stronger effect = lower value 1.01 | locus YCL069W, strain vba3, stronger effect = lower value 1.01 | locus YCR088W, strain abp1, stronger effect = lower value 1.01 | locus YDL005C, strain med2, stronger effect = lower value 1.01 | locus YDL035C, strain GPR1, stronger effect = lower value 0.959 | locus YDL040C, strain nat1, stronger effect = lower value 0.997 | locus YDL074C, strain BRE1, stronger effect = lower value 0.97 | locus YDL101C, strain DUN1, stronger effect = lower value 0.985 | locus YDL185W, strain tfp1, stronger effect = lower value 0.975 | locus YDL192W, strain arf1, stronger effect = lower value 1 | locus YDR001C, strain nth1, stronger effect = lower value 1 | locus YDR069C, strain doa4, stronger effect = lower value 0.989 | locus YDR101C, strain arx1, stronger effect = lower value 0.959 | locus YDR137W, strain rgp1, stronger effect = lower value 1.03 | locus YDR150W, strain NUM1, stronger effect = lower value 0.985 | locus YDR159W, strain sac3, stronger effect = lower value 0.982 | locus YDR162C, strain NBP2, stronger effect = lower value 0.944 | locus YDR195W, strain ref2 1 | locus YDR297W, strain sur2, stronger effect = lower value 1.01 | locus YDR318W, strain mcm21, stronger effect = lower value 1 | locus YDR334W, strain swr1, stronger effect = lower value 1.01 | locus YDR335W, strain msn5, stronger effect = lower value 1.02 | locus YDR388W, stronger effect = lower value 0.991 | locus YDR392W, strain spt3, stronger effect = lower value 0.944 | locus YDR502C, strain sam2, stronger effect = lower value 0.994 | locus YEL003W, strain gim4, stronger effect = lower value 0.988 | locus YEL037C, strain rad23, stronger effect = lower value 0.992 | locus YEL061C, strain CIN8 (second series), stronger effect = lower value 1.01 | locus YEL061C, strain CIN8, stronger effect = lower value 0.989 | locus YER015W, strain faa2, stronger effect = lower value 1 | locus YER016W, strain bim1, stronger effect = lower value 1.01 | locus YER110C, stronger effect = lower value 1.01 | locus YER111C, strain swi4, stronger effect = lower value 1.01 | locus YER155C, strain BEM2 (second series), stronger effect = lower value 1.01 | locus YER155C, strain BEM2, stronger effect = lower value 1 | locus YER167W, strain BCK2, stronger effect = lower value 1.01 | locus YFR010W, strain ubp6, stronger effect = lower value 1.01 | locus YGL078C, strain dbp3, stronger effect = lower value 0.998 | locus YGL086W, strain mad1, stronger effect = lower value 0.994 | locus YGL167C, strain pmr1, stronger effect = lower value 1.01 | locus YGL173C, strain kem1, stronger effect = lower value 1.02 | locus YGL227W, strain vid30, stronger effect = lower value 1.03 | locus YGL240W, strain doc1, stronger effect = lower value 1.05 | locus YGL248W, strain PDE1, stronger effect = lower value 0.99 | locus YGL253W, strain hxk2, stronger effect = lower value 1.01 | locus YGR135W, strain pre9, stronger effect = lower value 1.07 | locus YGR229C, strain SMI1, stronger effect = lower value 0.982 | locus YGR252W, strain gcn5, stronger effect = lower value 1.16 | locus YHR013C, strain ard1, stronger effect = lower value 1.03 | locus YHR027C, strain rpn1, stronger effect = lower value 0.995 | locus YHR030C, strain SLT2, stronger effect = lower value 0.99 and 1.03 | locus YHR079C, strain IRE1 (second series), stronger effect = lower value 0.996 | locus YHR079C, strain IRE1, stronger effect = lower value 1.04 | locus YHR094C, strain hxt1, stronger effect = lower value 0.997 | locus YHR129C, strain ARP1, stronger effect = lower value 0.992 | locus YHR142W, strain chs7, stronger effect = lower value 1.05 | locus YHR200W, strain rpn10, stronger effect = lower value 0.998 | locus YIL066C, strain RNR3, stronger effect = lower value 0.977 | locus YIL073C, strain SPO22, stronger effect = lower value 0.989 | locus YIL125W, strain kgd1, stronger effect = lower value 0.989 | locus YIR030C, strain dcg1, stronger effect = lower value 1.01 | locus YJL092W, strain hpr5, stronger effect = lower value 1.01 | locus YJL095W, strain BCK1 (second series), stronger effect = lower value 1.01 | locus YJL095W, strain BCK1, stronger effect = lower value 1.01 | locus YJL115W, strain asf1, stronger effect = lower value 1.01 | locus YJL129C, strain trk1, stronger effect = lower value 1.03 | locus YJL134W, strain LCB3, stronger effect = lower value 0.979 | locus YJL154C, strain vps35, stronger effect = lower value 1.01 | locus YJL164C, strain tpk1, stronger effect = lower value 0.996 | locus YJL166W, strain qcr8, stronger effect = lower value 1.02 | locus YJL168C, strain set2, stronger effect = lower value 0.995 | locus YJL187C, strain SWE1 (second series), stronger effect = lower value 0.976 | locus YJL187C, strain SWE1, stronger effect = lower value 1.01 | locus YJR043C, strain POL32, stronger effect = lower value 0.967 | locus YJR066W, strain TOR1, stronger effect = lower value 0.929

From PubChem BioAssay AID1159580 (chemical genetic matrix, 2015)
